# Only some compounds are listed: those with a hit (about 5.4% of all), similar ones and a draw of the others.
# Sm TGR inh – qHTS Assay for the Inhibitors of Schistosoma Mansoni Peroxiredoxins; Schistosoma mansoni thioredoxin glutathione reductase (TGR), Q962Y6; purified TGR, DTNB reduction, TNB absorbance 405 nm; Potency, µM (doses to about 114 µM), actives largely listed as inhibitors; 360,000 tested, 3% active; active = well fitted inhibition curve with a large enough effect; inconclusive = small, poorly fitted or top-dose-only effect; inactive = no such curve, though single readings can be large or run the other way; note: nearly all actives have a fitted effect of over 60% in size
#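 First, TGR (20 nM dispensed) and NADPH were mixed with compound. Second, a 15 min room-temperature incubation followed. Third, further NADPH and then DTNB were added to start the reaction. Finally, TNB absorbance was monitored kinetically.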
# Marburg entry inh – qHTS for inhibitors of binding or entry into cells for Marburg Virus; 300,000 tested, 1.8% active; Marburg virus pseudotyped entry inhibition, cell reporter; AID 540276, 2011; Potency, µM (titrated, usually from 37.8 µM), usual class: inhibitors; calls by dose curve; tested in HEK293 cells
# LASV entry inh – qHTS for Inhibitors of binding or entry into cells for Lassa Virus | Lassa virus pseudotype entry inhibition, cell reporter | Potency, µM (series often up to 37.9 µM), actives largely listed as inhibitors | 300,000 tested, 1.2% active; calls by dose curve; tested in HEK293 cells; note: nearly all actives have a fitted effect of over 50% in size
# VACV mCherry inh – qHTS for Stage-Specific Inhibitors of Vaccinia Orthopoxvirus: mCherry Reporter Primary qHTS; Potency, µM (highest dose often 36.5 µM), actives largely listed as inhibitors; 310,000 tested, 0.63% active; Vaccinia virus mCherry reporter infection, fluorescence; calls by dose curve; tested in A549 cells; note: nearly all actives have a fitted effect of over 35% in size
# FMDV inh – High Throughput Screening for Foot and Mouth Disease Virus Antivirals; FMDV antiviral cell-based qHTS; Potency, µM (highest dose often 57.9 µM), most hits filed as inhibitors; 410,000 tested, 1.2% active; calls by dose curve; tested in HEK293T cells; note: read-out not given here; nearly all actives have a fitted effect of over 45% in size
# VACV Venus inh – qHTS for Stage-Specific Inhibitors of Vaccinia Orthopoxvirus: Venus Reporter Primary qHTS; Vaccinia virus Venus reporter expression, fluorescence; Potency, µM (top dose mostly 36.5 µM), most hits filed as inhibitors; 330,000 tested, 0.46% active; calls by dose curve; tested in A549 cells; note: nearly all actives have a fitted effect of over 30% in size
# Hits are given with their value; – = inactive; ? = inconclusive; · = no result given; ! = not active in a repeat.
SMILES,Sm TGR inh,Marburg entry inh,LASV entry inh,VACV mCherry inh,FMDV inh,VACV Venus inh
O=C([O-])c1cc(-c2ccccc2)cc(-c2ccccc2)[n+]1CCc1ccc(Cl)cc1,·,·,·,–,35.5µM,?
CN(C(=O)CSc1nc2cc(Cl)ccc2c(=O)n1Cc1ccco1)C1CCS(=O)(=O)C1 (stereo unspecified),–,–,–,–,–,–
COc1ccc(/C=N/N=C2/CC(C)(C)Cc3n[nH]c(=O)cc32)cc1,12.6µM,–,–,–,–,–
COc1c(Cl)cc(C(=O)N(Cc2ccc(C)o2)C2CCS(=O)(=O)C2)cc1Cl (stereo unspecified),–,–,–,–,–,–
COc1ccc(-c2[nH]ncc2/C=C(/C#N)C(=O)NC2CCCCCC2)cc1,?,10µM,?,?,–,?
CCCC1(CCC)C(=O)NC(=Nc2ccccc2)NC1=O,–,–,–,–,·,–
Cn1cnc([N+](=O)[O-])c1Sc1ccncn1,·,·,·,–,–,–
CCOC(=O)c1cc(-c2ccccc2)n(CC(=O)NCc2ccccc2OC)c1C,–,·,7.1µM,–,–,–
CCc1ccc(NC(=O)C(CC)n2c(=O)c(C(F)(F)F)nc3ccccc32)cc1 (stereo unspecified),–,·,–,–,–,–
CCC(Sc1ncccc1C(=O)OCCN1CCCC1=O)C(=O)NCc1ccco1 (stereo unspecified),44.7µM,–,–,·,–,·
COc1cccc(-c2nnc(SCc3ccc(C#N)cc3)n2Cc2ccco2)c1,40µM,?,–,·,–,–
CCc1ccccc1NC(=O)N1CCN(c2cc(-c3noc(C)n3)ccc2C)CC1,–,·,–,–,–,–
CCc1cc2ccc(C)cc2nc1SCC(=O)N1CCN(C(=O)c2ccco2)CC1,40µM,?,?,–,–,–
O=C1N/C(=N\S(=O)(=O)c2ccccc2)S/C1=C\c1cc([N+](=O)[O-])ccc1O,–,?,?,–,–,–
Cc1ccc(OCC(=O)Nc2ccc3nc(SCC(=O)N(C)c4ccccc4)sc3c2)cc1,–,?,–,–,?,–
Cc1ccc(N2C(=O)/C(=C\c3ccc(C(C)C)cc3)N=C2SC2CCOC2=O)cc1 (stereo unspecified),–,6.3µM,5µM,–,–,–
O=C(NCc1ccco1)c1nc2c(nnn2Cc2ccccc2Cl)c(=O)[nH]1,–,?,13µM,13µM,·,11µM
COC(=O)C1=C(C)N(CCC2=CCCCC2)C(=O)C1,32µM,–,–,–,–,–
O=C1CC(N2CC2)C(=O)N1c1ccccc1 (stereo unspecified),·,·,·,–,–,–
OC(c1ccccc1)(c1ccc(Cl)cc1)C1CN2CCC1CC2 (stereo unspecified),–,?,13µM,–,–,?
CCCCN1C(C(=O)c2ccccc2)=C(OC(=O)CC)c2ccccc2S1(=O)=O,–,7.94µM,?,?,–,?
Cc1oc(-c2ccccc2F)nc1CS(=O)(=O)CC(=O)N1CCOCC1,45µM,·,·,–,–,–
NC(=S)N=Nc1c(O)n(Cc2ccccc2)c2ccccc12,–,–,–,?,–,0.316µM
COc1ccc(S(=O)(=O)NNC(=S)NCCc2ccccc2)c(OC)c1,5.62µM,–,–,–,–,–
Cc1ccc(C)c(N2CCN(C(=O)C(C)n3c(C)c4cnn(-c5ccccc5)c(=O)c4c3C)CC2)c1 (stereo unspecified),–,–,–,–,–,–
SMILES,Sm TGR inh,Marburg entry inh,LASV entry inh,VACV mCherry inh,FMDV inh,VACV Venus inh
O=C1C=C(N2CCCCC2)C2(CCCCC2)O1,·,·,·,–,–,–
O=C(O)c1cccc(N2C(=O)c3cccc4cccc(c34)C2=O)c1,–,–,–,–,–,–
COc1cc(C(CCN2CCCCC2)c2c(OC)cc(OC)c3c(-c4ccccc4)cc(=O)oc23)cc(OC)c1OC (stereo unspecified),44.7µM,·,·,–,–,?
CN(C)C(=O)OC1CNC(C#Cc2cc3ncnc(Nc4ccc(OCc5cccc(F)c5)c(Cl)c4)c3s2)C1 (stereo unspecified),·,·,4.99µM,·,·,·
C=CCNC(=S)NNC(=O)c1ccco1,·,–,–,–,–,–
COc1ccc(N2CCN(C(=O)Nc3cn(CC(C)C)c(=O)c4ccccc34)CC2)cc1,–,·,–,–,–,–
CCOC(=O)c1c(/N=C/c2c(O)n(-c3cccc(C)c3)c(=O)[nH]c2=O)sc2c1CCCC2,89µM,–,–,–,–,–
Cc1cc(C)c2sc(NC(=O)c3ccc([N+](=O)[O-])o3)nc2c1,?,·,·,?,–,11µM
Cc1c(NC(=O)c2cc(-c3ccccc3)nc3ccccc23)c(=O)n(-c2ccccc2)n1C,·,?,–,–,–,–
CNC(=O)C1CCC(Cn2c(=O)c3sccc3n(CC(=O)Nc3cc(C)cc(C)c3)c2=O)CC1 (stereo unspecified),–,·,–,?,–,?
Cc1ccc(/C=c2\s/c(=C(/C#N)C(=O)N3CCCC3)n(Cc3ccco3)c2=O)s1,5µM,?,?,·,–,·
NC(=O)c1ccc(-n2c(CCC(=O)O)ccc2-c2cccs2)cc1,2µM,–,–,–,–,–
Cc1ccc(CNC(=O)CCCc2c[nH]c3ccccc23)cc1,–,–,–,?,–,–
CCCCCc1cc(=O)oc2c(C(CCN3CCCCC3)c3ccc(OC)cc3)c(OC)cc(OC)c12 (stereo unspecified),–,·,·,12.6µM,–,?
Cc1ccc(C)c2[nH]c(=O)c(CN(CCN3CCOCC3)Cc3nnnn3CC3CCCO3)cc12 (stereo unspecified),20µM,–,–,–,–,–

# Assay outcomes (PubChem)
